Source: PubChem BioAssay (National Center for Advancing Translational Sciences (NCATS))
Vaccinia Venus: qHTS for Stage-Specific Inhibitors of Vaccinia Orthopoxvirus: Venus Reporter Primary qHTS | Vaccinia virus Venus reporter expression, fluorescence | Potency, µM (titrated, usually from 36.5 µM), without a hit: at the top dose activity change, negative = inhibition, usual class: inhibitors | actives 0.46% (n = 330,000); calls by dose curve; tested in A549 cells; further: potency means the concentration at half of the fitted maximal effect; nearly all actives have a fitted effect of over 30% in size
Vaccinia mCherry: qHTS for Stage-Specific Inhibitors of Vaccinia Orthopoxvirus: mCherry Reporter Primary qHTS; Vaccinia virus mCherry reporter infection, fluorescence; Potency, µM (doses to about 36.5 µM), inactives show at the highest dose activity change, negative = inhibition, usual class: inhibitors; actives 0.63% (n = 310,000); AID 720579, 2013; calls by dose curve; tested in A549 cells; further: potency means the concentration at half of the fitted maximal effect; nearly all actives have a fitted effect of over 35% in size
Lassa entry inh: qHTS for Inhibitors of binding or entry into cells for Lassa Virus. Lassa virus pseudotype entry inhibition, cell reporter. actives 1.2% (n = 300,000). Potency, µM (titrated, usually from 37.9 µM), inactives show at the highest dose activity change, negative = inhibition, most hits filed as inhibitors; calls by dose curve; tested in HEK293 cells; further: potency means the concentration at half of the fitted maximal effect; nearly all actives have a fitted effect of over 50% in size
HCMV antiviral: qHTS Assay for inhibitors of the human cytomegalovirus (HCMV); HFF cells, HCMV-luciferase reporter, 72 h; active compounds read low; actives 4.5% (n = 410,000); AID 1259415, 2018; activity change, negative = inhibition, % at 57.5 µM; in the data active means activity change below about -60%; inconclusive means no clear call, values can overlap the other calls; inactive means above about -39%
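Luciferase read-out from HCMV-luciferase-infected HFFs (MOI 1 PFU/cell) 72 h post infection at 37C; compounds added after 16 h cell attachment; activity normalized between buffer-only basal and Salinomycin (10uM) inhibitor controls.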
MARV entry inh: qHTS for inhibitors of binding or entry into cells for Marburg Virus; Marburg virus pseudotyped entry inhibition, cell reporter; Potency, µM (series often up to 37.8 µM), for inactives: at the top dose activity change, negative = inhibition, most hits filed as inhibitors; actives 1.8% (n = 300,000); AID 540276, 2011; calls by dose curve; tested in HEK293 cells; further: potency means the concentration at half of the fitted maximal effect
FMDV inh: High Throughput Screening for Foot and Mouth Disease Virus Antivirals. FMDV antiviral cell-based qHTS. Potency, µM (doses to about 57.9 µM), for inactives: at the highest dose activity change, negative = inhibition, actives largely listed as inhibitors. actives 1.2% (n = 410,000). AID 1159524, 2015; calls by dose curve; tested in HEK293T cells; further: read-out not given here; potency means the concentration at half of the fitted maximal effect; nearly all actives have a fitted effect of over 45% in size
* hit, by the source's call; i = inactive; ? = inconclusive; . = no result given; + = active, no number; ! = not confirmed by another sample; [ ] = dose if it differs, or a comment. A selection: hits, their analogues and other compounds. The true share with any hit is near 6.5%. On the % scale 0 is the no-effect control and ±100 the full control effect.

SMILES	Vaccinia Venus	Vaccinia mCherry	Lassa entry inh	HCMV antiviral	MARV entry inh	FMDV inh
O=C(Nc1ccccc1C(=O)Nc1nnc(C(F)(F)F)s1)c1ccccc1Cl	-47%	?	?	-103*	?	?
O=C(NCc1ccccc1Cl)c1ccc2c(c1)N(Cc1ccccc1)C(=O)CS2	-20%	-22%	-27%[46.1 µM]	-65*	.	23%
COc1cccc(CNc2ncnc3cc(OC)c(OC)cc23)c1	?	.	-12%	21	?	?
CCCc1ccc(-c2cc(C(=O)NN3CCOCC3)c3ccccc3n2)cc1	.	.	3%	31	?	32%
O=C(NC(=S)Nc1cccc(S(=O)(=O)NC2=NCCC2)c1)c1cc(-c2ccco2)nc2ccccc12	-19%	?	-12%	-81*	?	-10%
CCN1CCN(c2nc3c(S(=O)(=O)c4ccc(Br)cc4)nnn3c3ccsc23)CC1	?	?	15%[46.1 µM]	13	.	17%
Cc1ccc(Cl)cc1NC(=O)c1ccc(CSc2nnnn2C)cc1	-7%	.	1%	-61*	-1%	-3%
CC(=O)c1ccc2c(c1)C1C(Cl)C(Sc3ccccc3[N+](=O)[O-])CC1C(c1ccccc1[N+](=O)[O-])N2 (configuration not stated)	-23%	-16%	?	-88*	?	-25%
C=CCSc1nnc(COc2ccc(=O)n(-c3ccccc3)n2)n1CC	-13%	-1%	8%	-93*	16%[46.1 µM]	-2%
Cc1ccc(C)c(SCC(=O)NNC(=O)c2csc(N3CCOCC3)n2)c1	.	.	.	-62*	.	2%
CCN1C(C(=O)c2ccccc2)=C(OC(=O)c2ccc(Cl)cc2)c2ccccc2S1(=O)=O	-18%	-30%	7%[46.1 µM]	-77*	-5%[46.1 µM]	-2%
Cc1ccsc1/C=N/NC(=O)c1c[nH]c2ccccc12	-27%	?	11%	152	9%	45%
CCCn1c2ccccc2c2cnn(CC(=O)N(Cc3ccccc3)C(C)C)c(=O)c21	-13%	-11%	-28%[46.1 µM]	6	.	?
S=C(NCc1ccccc1)NCc1ccccc1	-4%	-12%	2%	?	6%	.
COc1ccc(NC(=O)c2cc3ccccc3cc2OC)cc1	?	-23%	?	174	-24%	14%
COC(=O)c1cc2oc(C)cc2n1CC(=O)Nc1cc(Cl)ccc1OC	-13%	-21%	.	13	?	-15%
Nc1nc(CN2CCN(c3ccccn3)CC2)nc(Nc2ccc(F)cc2)n1	.	.	?	11	2.6µM*	?
Cc1cc(-c2ccc(C)c(S(=O)(=O)NCc3cccc(Br)c3)c2)on1	-6%	i	-18%[46.1 µM]	-63*!	.	15%
Cc1ccc(N=c2c([N+](=O)[O-])nn(-c3ccc4c(c3)OCCO4)n2O)cc1F	-17%	-15%	-15%[46.1 µM]	-85*	?	?
COc1ccccc1N1CCN(CCS(=O)(=O)c2cc(Cl)ccc2Cl)CC1	?	8.9µM*	.	-20	.	-12%
Cc1ccc(S(=O)(=O)N2[C@H](c3ccc(Cl)cc3)CC(=O)[C@@H]3CN(S(=O)(=O)c4ccccc4C)[C@H](c4ccc(Cl)cc4)C[C@@H]32)cc1	-13%	9%	.	-89*	.	-25%
CCc1ccc2nc3c(c(C(=O)O)c2c1)CCC3	.	.	?	5	-1%	-3%
Cc1c(C(=O)NCc2ccc([N+](=O)[O-])cc2)sc(=O)n1Cc1ccc(-c2ccccc2)cc1	-17%	-14%	.	-84*	.	-25%
COc1ccc(C)cc1NC(=O)Cn1c(=O)oc2cc(S(=O)(=O)NCc3ccccc3)ccc21	-10%	-16%	18%[46.1 µM]	+	.	14%
O=c1[nH]c2ccc(NCc3ccccc3OCc3ccc(Cl)cc3)cc2[nH]1	.	.	.	-73*	.	?
SMILES	Vaccinia Venus	Vaccinia mCherry	Lassa entry inh	HCMV antiviral	MARV entry inh	FMDV inh
CCCOc1ccc(C2c3c(-c4ccccc4O)n[nH]c3C(=O)N2CCc2ccccc2)cc1OCC (configuration not stated)	?	?	?	-90*	?	-22%
O=C(c1cnn(-c2nccc(-c3ccccc3F)n2)c1C1CC1)N1CCN(CCO)CC1	-11%	-9%	.	.	.	-2%
CCOc1ccccc1CNC(=O)C1CCCN(c2nnc(C)c3c(C)n(-c4ccccc4)nc23)C1 (configuration not stated)	?	?	1%[46.1 µM]	-107*	.	5%
CCn1c(O)c(C(=O)C[C@@H]2NCCc3ccccc32)c(=O)n(CC)c1=S	.	.	.	.	-22%	.
CCOC(=O)Cc1csc(NC(=S)NC(=O)c2ccc(F)cc2)n1	-4%	-5%	-13%	-62*	16%	-20%
C[C@@H]1CN(Cc2ccc3c(c2)CN(Cc2cccc(O)c2)CCO3)C[C@H](C)O1	-2%	-3%	.	.	.	-26%
COc1cccc(CNS(=O)(=O)c2ccc3c(c2)CCN3C(=O)C2CCC2)c1	-7%	-10%	?	-7	9%[46.1 µM]	4%
CC(=O)N1CCN(Cc2nc3cc(NC(=O)c4ccccc4C)ccc3n2C)CC1	-14%	.	7%	27	-7%	-11%
Cc1[nH]nc2nc(SCC(=O)NC3CCCCC3)n(-c3ccc(Br)cc3)c(=N)c12	.	.	.	-89*	.	?
CC(C)c1nc2cccnc2n1C1CCN(C(=O)Cn2cccn2)CC1	4%	-10%	.	.	.	-12%
O=C(Nc1ccc(NC(=O)c2ccco2)nc1)c1ccco1	-10%	i	?	?	?	-43%
Cc1ccc(CNC(=O)c2ccc3c(c2)NC(=O)C(CS(=O)(=O)Cc2ccc(F)cc2)N3)cc1 (configuration not stated)	-7%	-13%	-2%[46.1 µM]	-2	.	-25%
CCCc1nc2ccc(C(=O)OC)cn2c1Cc1ccccc1OC	.	.	.	18	.	.
CCOC(=O)N1CCN(Cc2nc(N)nc(Nc3ccc(OC)cc3)n2)CC1	-14%	-20%	8%	2	2%	12%
NNC(=O)c1csc(-c2ccccc2)n1	-9%	-9%	2%	12	-4%	24%
NC(=S)NN=C1c2cc(Cl)ccc2-c2c1cc(Cl)cc2[N+](=O)[O-]	-17%	-16%	0%	.	-24%	20µM*
CCc1nc(N)nc(N)c1-c1ccc(Cl)cc1	?	8.9µM*!	3.3µM*	-99*	?	-9%
COc1ccc(C(CC(=O)NCc2ccccc2Cl)N2Cc3ccccc3C2=O)cc1OC (configuration not stated)	6%	-4%	-19%[46.1 µM]	-10	.	12%
O=C(NCCN1CCCCC1)c1ccc(Cn2c(SCc3cccc(F)c3)nc3cccnc32)cc1	-14%	-18%	.	?	4.5µM*	-10%
COc1ccc(/C=C2\SC(=S)N(CCCC(=O)Nc3ccc(C(=O)O)cc3)C2=O)cc1OC	-11%	i	4%	-8	-4%	-11%
